Screening data from PubChem BioAssay.
Only some compounds are listed: those with a hit (about 3.3% of all), similar ones and a draw of the others.
PI5P4K alpha inh – inhibitors of human PI5P4K alpha. 330,000 compounds, 1.2% hits. PI5P4Kalpha enzyme, ADP-Glo luminescence, 60 min; hits give low values. max response, %; active = max response of -50% or lower; inconclusive = between -30% and -50%; inactive = -30% or higher; note: value at the top dose of about 77 µM
Target sequence (P48426 whole entry, looked up): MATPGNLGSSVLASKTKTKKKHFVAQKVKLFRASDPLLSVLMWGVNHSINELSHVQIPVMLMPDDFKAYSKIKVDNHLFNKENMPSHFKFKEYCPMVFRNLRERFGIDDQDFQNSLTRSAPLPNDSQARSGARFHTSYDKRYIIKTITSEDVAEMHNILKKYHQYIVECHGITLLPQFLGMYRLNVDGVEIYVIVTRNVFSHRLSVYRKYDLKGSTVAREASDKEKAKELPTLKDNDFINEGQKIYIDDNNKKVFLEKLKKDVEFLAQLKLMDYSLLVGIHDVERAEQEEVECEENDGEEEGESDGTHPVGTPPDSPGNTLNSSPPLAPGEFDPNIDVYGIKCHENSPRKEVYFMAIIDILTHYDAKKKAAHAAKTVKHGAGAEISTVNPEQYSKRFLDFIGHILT
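Quantitative HTS of the MLSMR library against PI5P4Kalpha with substrate. ATP added last at 5 microM final; room temperature, 60 minutes. Remaining ATP depleted, ADP converted and read as luminescence.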
LDHA inh – LDHA (human) enzyme inhibition; purified LDHA, NADH/diaphorase-resazurin fluorescence; hits give low values; 480,000 compounds, 0.15% hits; activity change, % (values are at about 110 or 230 µM); in the data active = activity change below about -30%; inconclusive = mostly about -25% to -30%
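Human LDH5 at 2 nM final in Tris HCl pH 7.4 with 0.06 mM NADH and 0.2 mM pyruvate, reacted 5 minutes at room temperature. Remaining NADH coupled via diaphorase/resazurin; resorufin fluorescence read at 0 and 20 minutes, normalized to enzyme-free and DMSO wells.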
DRD3 antagonist – D3 dopamine receptor (human) antagonism; P35462; D3R cells, DiscoveRx beta-arrestin luminescence, antagonist mode; hits give low values; max response, negative = inhibition, %; 360,000 compounds, 2.5% hits; in the data active = max response below about -50%; inconclusive = no clear call, values can overlap the other calls
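Cells plated overnight at 1500 cells/well, then exposed to library compounds with dopamine controls for 90 minutes at 37 degrees C. DiscoveRx reagent added for 30–60 minutes at room temperature; luminescence read, quantitative HTS format.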
PI4K2A inh – inhibitors of human PI4K2A; purified PI4K2A, ADP-Glo luminescence, 1 h; hits give low values; activity change, negative = inhibition, % at 76.9 µM; 420,000 compounds, 0.13% hits; in the data active = activity change below about -50%; inconclusive = mostly about -30% to -49%
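ADP-Glo luminescence measured ADP generated by PI4K2A enzyme (4 ug/mL before mixing) with 1.2 mM PI substrate (pre-mix) and 300 microM ATP (pre-mix). Tris pH7.5 buffer with MgCl2, Triton X-100; 1 h reaction at ambient temperature.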
DRD3 agonist – agonists of human D3 dopamine receptor; P35462; D3R DiscoveRx beta-arrestin cells, luminescence, 90 min; max activation, %; 410,000 compounds, 0.58% hits; AID 652048; in the data active = max activation above about 30%
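Agonist mode: compounds and dopamine controls were applied to plated cells for 90 min at 37 degrees C after an overnight attachment at 1500 cells/well. Luminescent read-out followed 30 - 60 minutes at room temperature with DiscoveRx detection reagent.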
A number is an active result; n = inactive; u = inconclusive; x = no result given.

SMILES	PI5P4K alpha inh	LDHA inh	DRD3 antagonist	PI4K2A inh	DRD3 agonist
COc1cc(C2CC(=O)Oc3c(C(CCN4CCCC(C)C4)c4ccc(N(C)C)cc4)c(OC)cc(OC)c32)cc(OC)c1OC (stereo not given)	n	n	-71.5	n	n
Cc1ccccc1OCC(O)CN1CCN(C)CC1 (stereo not given)	n	n	n	n	n
Cc1ccc(C2C(C(=O)c3cc4ccccc4o3)=C(O)C(=O)N2CCN2CCOCC2)cc1 (stereo not given)	n	n	n	n	n
Cc1c(Nc2ccc3nonc3c2[N+](=O)[O-])c(=O)n(-c2ccccc2)n1C	n	n	n	n	n
O=S(=O)(c1ccccc1)N(Cc1nc(-c2ccccc2)no1)C1CCCCC1	n	n	-52.8	n	n
CCCCCn1c(NCCCOCC)nc2c1c(=O)[nH]c(=O)n2C	x	n	x	x	x
Cc1ccc(-c2nc(CS(=O)(=O)CC(=O)Nc3ccc(C)cc3C)c(C)o2)cc1	x	n	x	x	x
COc1ccc(CCC(=O)NC2CC(=O)N(c3ccc(C)cc3)C2)cc1 (stereo not given)	x	n	x	n	71
COc1cccc(CNC(=S)OC2CCC23CCC(c2ccccc2)CC3)c1 (stereo not given)	x	x	x	n	x
CC(=O)Nc1ccc(SCC(=O)N(C)C2CCS(=O)(=O)C2)cc1 (stereo not given)	n	n	-59	n	n
Cc1ccc(S(=O)(=O)c2ccc([N+](=O)[O-])cn2)cc1	n	n	-75	n	n
Cn1c(=O)c2c(nc(CN3CCCCC3)n2CC(N)=O)n(C)c1=O	x	n	x	x	x
N#C/C(=C\c1c2ccccc2cc2ccccc12)c1ccc([N+](=O)[O-])cc1	x	n	x	x	x
COCCNC(=O)Cn1cc(S(=O)(=O)Cc2ccccc2)c2ccccc21	x	n	x	x	x
Cc1ccccc1OCCCN1CCCC1	x	n	-60	n	n
NCc1ccc2c3c1CCCN3CCC2	x	n	x	x	x
Cn1c(=O)[nH]c(=O)c2c1nc(Nc1cc(Cl)ccc1Cl)n2CC(=O)O	x	n	x	x	x
COc1ccc(C(=O)NCC(=O)NCC2COc3ccccc3O2)cc1 (stereo not given)	n	n	-52.1	n	n
CCc1cccc(NC(=O)c2nn(C)c3c2COc2ccccc2-3)c1	x	n	x	x	x
Brc1cc2[nH]cnc2c2ccccc12	x	n	n	n	46
CCOc1ccc(N/C(C)=C/C(=O)c2ccc3c(c2)OCCO3)cc1	n	n	n	n	33
CN(c1ccccc1)S(=O)(=O)c1ccc(C(=O)NCC(c2ccco2)N2CCCCC2)cc1 (stereo not given)	n	n	u	n	n
Cc1ccc(C(=O)NCCN2C3=NC[C@@H](Cc4ccccc4)N3C[C@H]2Cc2ccc(O)cc2)cc1Br	n	n	-57.6	n	n
CC1CCc2c(sc(NC(=O)c3cccs3)c2C(=O)O)C1 (stereo not given)	n	-40	n	n	n
S=c1[nH]nc(-c2cc3c(s2)-c2ccccc2CC3)o1	-88.5	n	n	n	n
SMILES	PI5P4K alpha inh	LDHA inh	DRD3 antagonist	PI4K2A inh	DRD3 agonist
COC(=O)c1ccc(NC(=O)C(NC(=O)c2ccccc2F)C(C)C)c(C)c1 (stereo not given)	x	n	x	x	x
COc1cc(/C=N/n2c(-c3ccccc3)n[nH]c2=S)cc(OC)c1O	n	n	u	n	n
Cc1cc(N2C(=O)CC(N3CCN(c4ccc(C(=O)c5cccs5)cc4)CC3)C2=O)no1 (stereo not given)	n	n	-52.1	n	n
N#CC(c1ccccc1)c1ccc2c(C(F)(F)F)cc(C(F)(F)F)nc2n1 (stereo not given)	n	n	-80.2	n	n
O=C(CCC(=O)N1CCOc2ccc(Cl)cc21)NCCCN1CCN(c2ccccc2F)CC1	n	n	-95.5	n	n
COC(=O)c1c(C)n(-c2ccccc2)c2ccc(O)cc12	x	n	n	n	n
O=C(CCc1c[nH]c2ccccc12)Nc1ccccc1Oc1ccccc1	x	n	x	x	x
COc1ccc(CCNC(=O)c2c(O)c3ccccc3n(C)c2=O)cc1	n	n	n	n	36.8
CCN(CC)CC#CCC(O)(c1ccccc1)C1CCCC1 (stereo not given)	x	n	n	n	n
Cc1ccccc1NC(=O)c1ccc(CN2CCc3ccccc3C2)cc1	n	n	-76	n	n
Cc1nc(N)sc1-c1csc(Nc2ccccc2)n1	u	n	-55.5	n	n
CCOC(=O)C1CCCN(C(=O)c2cc3nc(-c4cccc(OC)c4)cc(C(F)(F)F)n3n2)C1 (stereo not given)	x	n	n	n	52
COc1ccc(CN=Cc2[nH]c3ccc(Br)c(Cl)c3c2O)cc1	x	n	-74	n	n
CS(=O)(=O)c1ccc(N)c(SSc2cc(S(C)(=O)=O)ccc2N)c1	-81	n	n	n	n
CCN1CCN(CCOCCOc2ccccc2)CC1	n	-30.5	n	n	n
CN(Cc1ccccc1)C(=O)C1CCCN(Cc2ccccc2C(F)(F)F)C1 (stereo not given)	x	n	x	x	x
CCN(CC)CCNC(=O)CCCCn1c(=S)[nH]c2c([nH]c3ccc(OC)cc32)c1=O	x	n	-56	n	n
COc1cc(C(=O)Oc2ccc3c(=O)c(-c4ccccc4)coc3c2)cc(OC)c1OC	x	-32	x	x	x
Cc1ccc(-c2cc3c(=O)n(CC(=O)Nc4ccc(F)cc4C)ccn3n2)cc1	x	n	x	x	x
COc1ccc(-n2c(N)c(C(=O)NCc3ccco3)c3nc4ccccc4nc32)cc1	x	n	n	n	n
NC(=S)N/N=C/c1ccc(-c2ccc([N+](=O)[O-])cc2)o1	-56	n	n	n	n
COc1ccc(Br)cc1/C=N/n1c(-c2ccccc2)n[nH]c1=S	n	n	n	n	n
Cc1ccc(CN(C)C(=O)c2cccc(S(=O)(=O)N3CCc4ccccc43)c2)cc1	n	n	-52	n	n
COc1ccc2c(CN3CCN(Cc4ccccc4)CC3)cc(=O)oc2c1	n	n	-68	n	n
Cc1noc2ncnc(N3CCCC(C(=O)NCc4ccc(F)cc4)C3)c12 (stereo not given)	x	n	x	x	x
SMILES	PI5P4K alpha inh	LDHA inh	DRD3 antagonist	PI4K2A inh	DRD3 agonist
CCOc1ccc2c(=O)c(Oc3ccc(OC)cc3)coc2c1	x	n	x	x	x
CN(C)c1ccc(C=C2SC(=S)NC2=O)cc1	n	n	n	n	n
O=C(Nc1nnc(-c2ccncc2)s1)NC12CC3CC(CC(C3)C1)C2	x	n	x	x	x
COc1ccc(-c2[nH][nH]c(=O)c2NC(=O)c2ccccn2)cc1	n	n	n	n	n
Cc1ccc(-n2nnc(C(=O)NC3CCCCC3)c2N)cc1	x	n	x	x	x
CC1Cc2ccccc2N1C(=O)CSc1nnc2c(n1)[nH]c1ccc(F)cc12 (stereo not given)	n	n	-68	n	n
O=S(=O)(Nc1nc(-c2sccc2Cl)cs1)c1cc(Cl)ccc1Cl	-50.4	n	-85.8	n	n
Cc1ccc(/C=C/C(=O)NC2CCCCCCC2)o1	-55	n	-61	n	n
Cc1cc(C)n2c(SCC(O)=C(C#N)c3nc4ccccc4[nH]3)nnc2n1	-73.5	n	n	n	n
